# Reference: PubChem BioAssay AID371 (SRMLSC, 2006)
# Screen size: about 3,300 compounds; about 280 (8.5%) were called active. Shown is part of a subset that was picked to be rich in actives. Values without a mark were called inactive.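 Rule for the calls: active = mean growth inhibition over the two runs of 50% or more; inactive = mean growth inhibition under 50%.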
# Experiment: A549 NSCLC cell proliferation inhibitors – ATP luminescence, human non-small cell lung line, primary screen (AID 371);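 note: compound exposure lasted 72 h before the ATP read; 0% = untreated cell signal and 100% = no luminescence left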
# Details: at 10 µM, hits give high values
row,SMILES,growth inhibition
1,CCOc1ccc2nc(NC(NC(=O)CC)(C(=O)OC)C(F)(F)F)sc2c1 (configuration not stated),20.7%
2,CCC(CC)n1[nH]c(=O)cc1N,1.19%
3,Cc1nnc2n(-c3ccccc3)c(=O)c3c4c(sc3n12)CC(C)CC4 (configuration not stated),12.7%
4,O=C(Cc1ccccc1)Nc1cccc(-c2nnc(-c3ccco3)o2)c1,24%
5,Nc1nnc(Cc2ccc(Cl)c(Cl)c2)s1,18.2%
6,Cc1ccc(NC(=O)CSC2=C(C#N)C(c3ccco3)C3=C(CCCC3=O)N2)cc1 (configuration not stated),31.5%
7,CCCNCC(O)COc1ccccc1C(=O)CCc1ccccc1 (configuration not stated),54.2% (active)
8,CC(=O)Oc1ccccc1C1OC(=O)c2ccccc2N1C(C)=O (configuration not stated),4.51%
9,COc1ccccc1C(=O)NCC(=O)n1nc(C)cc1C,4.23%
10,CC(=O)N(Cc1ccccc1)c1ccc(C(=O)O)cc1,-0.07%
11,O=C(Nc1ccc(Cl)cn1)C1CCCN1S(=O)(=O)c1ccccc1 (configuration not stated),-16.6%
12,Cn1c(=O)c2c(nc(NCc3ccc4c(c3)OCO4)n2Cc2ccccc2F)n(C)c1=O,43.4%
13,COC(=O)c1[nH]c2cc(OC)ccc2c1NC(=O)CN1CCN(c2cccc(C)c2)C(C)C1 (configuration not stated),68% (active)
14,CCCCCCCCCCCCCCCC(O)C(N)CO (configuration not stated),94.3% (active)
15,COC(=O)c1ccn(C(=O)c2ccc(Cl)cc2)n1,3.19%
16,Cc1ccc(-n2ncc3c(NCc4cccnc4)ncnc32)c(C)c1,30.4%
17,Cc1cc(Cl)ccc1OCC(=O)OC(C)C(=O)N(C)C (configuration not stated),-0.96%
18,CC(C)OCCCn1c(=N)c(C(N)=S)cc2c(=O)n3ccccc3nc21,42.5%
19,c1ccc(-c2nnc(OCCN3CCOCC3)c3ccccc23)cc1,-0.08%
20,C=CCN(C(=O)CCC(=O)O)C1CC(=O)N(c2ccc(OCCC)cc2)C1=O (configuration not stated),34.7%
21,C#CC1CN(Cc2ccccc2)CC(C#C)N1C (configuration not stated),4.27%

row,SMILES,growth inhibition
1,CCCCCCc1cc2cc(-c3nnc(-c4ccccc4O)o3)c(=O)oc2cc1O,95% (active)
2,CCN(CC)c1ccc2cc(-c3nnc(-c4ccncc4)o3)c(=O)oc2c1,11.3%
3,COc1ccc2c(c1)nc(N)n2Cc1ccccc1,21.8%
4,CC(C)N=c1cc2n(-c3ccc(Cl)cc3)c3ccccc3nc-2cc1Nc1ccc(Cl)cc1,92.5% (active)
5,c1ccc(-c2nn3c(C4CCCCC4)nnc3s2)cc1,5.6%
6,O=C(Oc1oc(-c2ccco2)nc1C=Nc1ccccc1)c1ccco1,35.2%
7,CCOC(=O)C1CCN(c2nc3ccccc3nc2C(C#N)C(=O)NCCc2ccccc2)CC1 (configuration not stated),30.8%
8,O=C1NC2c3ccccc3C(=O)N2c2c1cnn2-c1ccccc1 (configuration not stated),36.6%
9,O=C(Cc1cscn1)c1ccc(O)cc1O,2.87%
10,Cc1cc2c(c(=O)o1)C(Cc1ccccc1)C(C#N)=C(N)O2 (configuration not stated),-0.57%
11,O=C(c1ccccc1F)N1CCC(N2CCCCCC2)CC1,2.62%
12,Cn1c(Cl)cnc1C1CC(=O)c2cc(Cl)ccc2O1 (configuration not stated),62.9% (active)
13,CCCSc1ccc2nc(NC(=O)OC)[nH]c2c1,53.2% (active)
14,CCOC(=O)c1ccc(CSc2ncn[nH]2)o1,-2.33%
15,O=C(O)c1ccc(COc2c(F)c(F)c(F)c(F)c2F)o1,3.65%
16,Cn1c(OCc2ccco2)nc2c1c(=O)n(Cc1ccc(Cl)c(Cl)c1)c(=O)n2C,59% (active)
17,N#Cc1nc(-c2cccs2)oc1NCc1ccccc1,37.1%
18,N#CC1=C(SCC(=O)c2ccc(Br)cc2)NC2=C(C(=O)CCC2)C1c1ccco1 (configuration not stated),77.8% (active)
19,CC(=O)Nn1cnc2c(c1=O)C1(CCCC1)Cc1ccccc1-2,16.8%
20,C=C1C2(C(=O)Nc3nccs3)CCC(C2)C1(C)C (configuration not stated),5.39%
21,COCCCNc1nc2c(c(=O)[nH]c(=O)n2C)n1CC(O)COc1ccccc1 (configuration not stated),13.7%

row,SMILES,growth inhibition
1,COc1ccc(N(CN2C(=O)C3C4C=CC(C4)C3C2=O)C(=O)c2ccco2)cc1 (configuration not stated),4.02%
2,CCCCSc1nnc2n(CCc3ccccc3)c(=O)c3c4c(sc3n12)COC(C)(C)C4,13.8%
3,Cc1ccc(C2/C(=C(/O)c3ccc(OC(C)C)cc3)C(=O)C(=O)N2CCN2CCOCC2)cc1 (configuration not stated),-0.89%
4,CNCCC=C1c2ccccc2CCc2ccccc21,79.8% (active)
5,C=C(C)CSC1=C(C#N)C(c2ccsc2)CC(=O)N1 (configuration not stated),11.7%
6,c1ccc(CSc2nnc(SCc3ccccn3)s2)nc1,-7.61%
7,CC(COc1ccccc1)NC(C)C(O)c1ccc(O)cc1 (configuration not stated),4.38%
8,COc1cc(S(=O)(=O)N2CCN(C)CC2)c(OC)cc1Br,6.26%
9,CCCCCCCC(=O)OCC(=O)[C@@]1(O)CC[C@H]2[C@@H]3CCC4=CC(=O)CC[C@]4(C)[C@H]3[C@@H](O)C[C@@]21C,26.8%
10,CC(C)C(=O)N1CCN(c2nc(-c3ccccc3)c3c(c2C#N)CCCC3)CC1,68% (active)
11,O=c1c(C=NCCCn2ccnc2)c(-c2ccccc2)[nH]n1-c1nc2ccccc2s1,17%
12,COCCOC(=O)c1c(C)nc(SCC(=O)Nc2ccc(C)cc2)c(C#N)c1-c1ccco1,3.22%
13,Cc1c(NC(=O)c2coc(=O)c(Br)c2)c(=O)n(-c2ccccc2)n1C,80.5% (active)
14,O=c1c2sc3nc(N4CCOCC4)c4c(c3c2ncn1Cc1ccco1)CCCC4,22.7%
15,C=CCn1c(=O)c(C(=O)NCCN(CC)CC)c(O)c2ccccc21,13.9%
16,CN1C(=S)SC(N(O)C(=O)Nc2ccccc2)C1(C)C (configuration not stated),8.85%
17,CCCCNc1nc2c(c(=O)n(C)c(=O)n2C)n1Cc1cccc(OC)c1,59.5% (active)
18,Cc1cccc(-n2ncc3c(NCCN4CCOCC4)ncnc32)c1,4.3%
19,CCN(CC)CCN1C(=O)C(=O)/C(=C(/O)c2ccc(F)cc2)C1c1ccncc1 (configuration not stated),-7.83%
20,CCOC(=O)C(C)Oc1nc(Oc2ccccc2)nc(N(C)C)n1 (configuration not stated),6.36%
